Hit rate of the full screen: of about 64,000 compounds, about 220 (0.34%) were called active. The entries come from a sample that favours actives as a whole. A number with no mark means an inactive call.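 Rule for the calls: active = inhibition above 50%; inactive = the rest.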

Consider 62 compounds from PubChem BioAssay AID429 (Emory University Molecular Libraries Screening Center, 2006).

For this test, the target named is Heat shock protein HSP 90-alpha (Homo sapiens) (UniProt P07900). Kind of test: Hsp90 geldanamycin-site probe displacement – cell lysate, fluorescence polarization, NCI-N417 lysate, primary screen (AID 429).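 Note: 0% = tracer plus lysate wells and 100% = tracer alone without lysate.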 The following applies: NCI-N417 lysate Hsp90, Cy3B-geldanamycin FP displacement; at 30 µM; stronger effect = higher value.
For the compound `CCOC(=O)CSc1nc2c(sc(=S)n2CCc2ccccc2)c(=O)n1Cc1ccco1`, the inhibition was -1.25%.
In the case of `CS(=O)(=O)c1ccc2nc(NC(=O)CN3CCCCCC3)sc2c1` it was -0.64%; in that of `CC1CCN(Cc2nc3c(c(=O)n(C)c(=O)n3C)n2Cc2cccc3ccccc23)CC1`, -1.11%.
In the case of `Cc1ccc(C(=O)Nc2nnc(-c3cccs3)s2)cc1C`, the inhibition was -0.3%.
In the case of `COc1cccc(CN2C(=O)CCC2(C)C(=O)NC2CCCCCC2)c1` (configuration not stated) it was -0.1%; in that of `COC(=O)[C@@H](NC(=O)NCc1cccc(OC)c1)C(C)C`, -1.26%.
Next, `CC1Cc2ccccc2N1C(=O)CSc1nnc(-c2ccc(S(=O)(=O)N3CCCCC3)cc2)o1` (configuration not stated): -0.41%; `O=C(NC1CCCCC1)N1CCc2[nH]c3ccccc3c2C1`: -4.69%; `Cc1nn(-c2ccccc2)c(CC(C)(C)C(=O)O)c1C(=O)O`: 0.74%.
For the compound `COc1cccc(Nc2ncccc2C(=O)O)c1`, the inhibition is 1.09%.
In the case of `O=C(Nc1ccc(NC(=O)c2cccs2)cn1)c1ccco1` it was -0.15%; in that of `O=C(CC1CCCCC1)Nc1c2c(nn1-c1ccc(F)cc1)CS(=O)(=O)C2`, -1.94%.
In the case of `COc1cccc(NC(=O)C(C)Oc2ccccc2)c1` (configuration not stated) it was 86.4% (active); in that of `Cc1cccn2c(=O)c3cc(C(=O)N4COCC4(C)C)n(C)c3nc12`, 0.48%.
In the case of `Cc1cc(C)c2nc(N3CCCC3)c(C#N)cc2c1` it was 4.01%; in that of `CCCn1cc(SCC(N)=O)c2ccccc21`, -4.04%.
For the compound `Cc1nn(-c2ccccc2)c(C)c1C(=O)OCC(=O)NC(=O)NC1CCCCC1`, the inhibition was -2.89%.
As for `COc1cc(Cl)cc(C2NC(=O)NC(C)=C2C(=O)NCc2ccccc2)c1O` (configuration not stated), the inhibition was -1.82%.
In the case of `CC(C)n1c(NCc2c[nH]c3ccccc23)nc2ccccc21` it was 1.28%; in that of `CN(C)c1cc(N)c2ccccc2n1` (tested in a mixture with another compound), -9.07%.
Next, `Cc1cc(C)nc(SCc2nnc(SCC(=O)OC3CCCCC3)o2)n1`: -0.1%; `Cc1ccc(C(c2sc3nc(C)nn3c2O)N2CCN(c3ccc(F)cc3)CC2)cc1` (configuration not stated): 2.37%.
Take `Cn1cccc1C1(C(F)(F)F)NCCNC1=O` (configuration not stated): the inhibition is -0.05%.
In the case of `O=C(Nc1nsc(-c2ccccc2)n1)c1ccncc1` it was 1.14%; in that of `Cc1[nH]c2ccccc2c1C(=O)CSCC(=O)O`, -2.89%; in that of `CCN(CC)Cc1c(C(=O)OC)nnn1-c1nonc1N`, -0.51%.
In the case of `Cc1ccc(C2(c3ccc(C)cc3)NC(=O)N(Cc3c(C)noc3C)C2=O)cc1` it was 1.01%.
In the case of `COc1cc(NCS(=O)(=O)c2ccc(C)cc2)c2ncccc2c1` it was -1.2%; in that of `Cc1c(C(=O)OCC(=O)N(CCC#N)c2ccccc2)oc2c1ccc1ccccc12`, 0.74%; in that of `CC(C)C[C@H](NC(=O)[C@H](O)[C@H](N)Cc1ccccc1)C(=O)O`, -2.1%.
With `CCC(=O)Nc1cccc(NC(=O)CSc2nnc(-c3ccc(NS(C)(=O)=O)cc3)n2C)c1`, the inhibition is -0.45%.
For the compound `O=C(CCCCn1c(=O)[nH]c2ccccc2c1=O)NCc1ccc2c(c1)OCO2`, the inhibition was -3.39%.
In the case of `Cc1ccc(N2CCN(c3ccc(C)cc3)C2c2ccccn2)cc1` it was 0.05%; in that of `CCCCc1nc2ccccc2c(=O)n1NC(=O)c1c(O)c2cccc3c2n(c1=O)CC3`, -2.36%; in that of `CCC(Sc1nncn1C)C(=O)Nc1nnc(-c2ccc(Cl)cc2)s1` (configuration not stated), -2.78%.
Take `Cc1cc(Cl)c(S(=O)(=O)NCC2CCCO2)cc1OCC(N)=O` (configuration not stated): the inhibition is -4.41%.
Next, `COc1ccc(Cn2cccc(NC(=O)Nc3ccc(C#N)cc3)c2=O)cc1`: -1.69%.
Next, `CCC(CC)C(=O)Nc1cc(C(=O)OC)cc(C(=O)OC)c1`: -13.5%; `CCOC(=O)/C=c1\s/c(=C\c2ccccc2OC)c(=O)n1CC(=O)N1CCOCC1`: -5.13%.
Next, `CCCCSc1nnc(-c2ccc(NC(=O)CC)cc2)n1C`: -0.77%; `Cc1ccc2[nH]c3c(c2c1)CN(C(=O)CN1CCN(c2ccccc2)CC1)CC3`: 92.3% (active); `CCOc1cc(CO)ccc1OCC(=O)N1CCCCC1`: 1.83%.
As to `CC1CN(c2cc(=O)n(-c3cccc(Br)c3)c(=O)[nH]2)CC(C)O1` (configuration not stated), the inhibition is 1.65%.
Next, `O=C(O)CCC(=O)N(Cc1ccco1)c1nc(-c2ccccc2)cs1`: -1.19%; `O=c1c(F)cn(C2CCCO2)c(=O)n1Cc1ccccc1Cl` (configuration not stated): -6.6%; `C=CCn1c(N)c(C(=O)OCC(C)C)c2nc3ccccc3nc21`: 65.5% (active).
In the case of `O=C(c1ccccc1)c1ccc2nc(N3CCCCC3)c3nncn3c2c1` it was -6.65%; in that of `O=C1C=C(NCCNc2c(F)c(F)c(CO)c(F)c2F)CCC1`, -1.66%; in that of `Cc1ccc(S(=O)(=O)NC(=O)N2CCCC(C)(C)C2)cc1`, -0.1%.
`COc1ccccc1NC1=NC(c2ccc(Cl)cc2)N=C(N)N1` (configuration not stated): the inhibition is 1.36%.
In the case of `CC(=O)Oc1cccc(N2C(=O)CC(Nc3ccc(N4CCOCC4)cc3)C2=O)c1` (configuration not stated) it was 10.2%.
With `Oc1ccc(Cn2cc[nH]c2=S)cc1`, the inhibition is -2.1%.
In the case of `COc1cc(NS(=O)(=O)c2cccc3nsnc23)c2ncccc2c1` it was 0.42%; in that of `CCOc1ccccc1N(CC(=O)NC1CCCCC1)C(=O)CCCC(=O)Nc1ccccn1`, -0.59%.
In the case of `COC1(C2=NCCN2)COc2ccccc2O1` (configuration not stated) it was 1.52%; in that of `CCNc1nc(N)nc(Oc2ccc(OCC)nn2)n1`, -5.57%.
Turning to `COc1ccc(CNC2CCCCC2)cc1`, the inhibition is -2.8%.
As to `CCCOC(=O)Cc1c(O)c2ccccc2[nH]c1=O`, the inhibition is 1.56%.
Next, `COc1ccc(-c2nnn(Cc3nc(N)nc(N4CCCCC4)n3)n2)cc1`: 2.3%.
Next, `CNc1ncnc2c1ncn2[C@@H]1O[C@H](CO)[C@H](O)C1O` (some centres not stated): -3.44%; `O=C(OCC(=O)c1cccs1)C1=COCCO1`: -6.24%; `Oc1cc2c(cc1O)CN(C(=S)NCCc1ccc(Cl)cc1)CCC2`: 77.6% (active).
